Test results taken from PubChem BioAssay AID463173 (ICCB-Longwood Screening Facility, Harvard Medical School, 2010).
Among all 52,000 compounds or so, about 4,300 (8.3%) were called active. Only a selection was taken, and actives are over-represented in it overall. A number with no mark means an inactive call. Rule as the data show it: active = survival mostly below about 52% (no sharp cut-off); inactive = mostly above about 56%.

The compounds below were run on DeltatarO mutant (assay: growth inhibition of S. aureus wild type versus tarO mutant, primary screen, teichoic acid synthesis inhibitors, RN4220, OD600 (AID 463173)). Conditions: OD600, 18 h, stronger effect = lower value, screened at 18.75 µg/mL (by protocol).

**Q.** `COc1ccc(N(CC(=O)Nc2ccc(Cl)cc2C)S(=O)(=O)c2ccccc2)c(OC)c1` was tested. Which survival did it give?
**A.** 113%

**Q.** `Cc1cccc(OCc2nc(C#N)c(NCc3ccccc3Cl)o2)c1` was tested. Which survival did it give?
**A.** 53%

**Q.** `COc1ccccc1Nc1ncc(C(=O)Nc2ccc(OC)c(OC)c2)c2ccccc12` was tested. Which survival did it give?
**A.** 43% (active)

**Q.** For `Cc1ccc2c(CNCc3cccc(Cl)c3)c(C(=O)O)n(Cc3ccc(F)cc3Cl)c2c1`, which survival is on record?
**A.** 70%

**Q.** How did the survival turn out when `Cc1cccc(N2CCN(C(=O)Cn3ncc4c5ccccc5n(C)c4c3=O)CC2)c1C` was run?
**A.** 73%

**Q.** Which survival does the source give for `CCOc1ccc(N(C(=O)c2ccccc2F)S(=O)(=O)c2ccc3c(c2)n(C)c(=O)n3C)cc1` here?
**A.** 47%

**Q.** `Cc1c(Cl)cccc1Nc1nn2c(=O)c3ccccc3nc2s1` was tested. Which survival did it give?
**A.** 73%

**Q.** With `O=C(CSc1nc2cc3ccccc3cc2[nH]1)Nc1cccc(C(F)(F)F)c1` as the compound, how does the survival read?
**A.** 74%

**Q.** Which survival does the source give for `O=C(CSc1oc(-c2ccc(F)cc2)nc1S(=O)(=O)c1ccccc1)NC1CCCCC1` here?
**A.** 61%

**Q.** How did the survival turn out when `CCOc1ccc(NC(=O)c2c(NCc3cccs3)sc3c2CCC(C)C3)cc1` (stereo unspecified) was run?
**A.** 129%

**Q.** `O=C(Nc1ccc(C(=O)N2CCN(c3ccccc3)CC2)cc1)c1nsc2ccccc12` was tested. Which survival did it give?
**A.** -1% (active)

**Q.** Which survival does the source give for `Cc1ccc(C(=O)CC2(O)C(=O)N(CCc3ccccc3)c3ccc(Br)cc32)cc1` (stereo unspecified) here?
**A.** 39%

**Q.** With `CCc1nc(-c2cc(S(=O)(=O)N3CCN(c4ccccc4F)CC3)ccc2OC)no1` as the compound, how does the survival read?
**A.** 42% (active)

**Q.** For `O=c1c(=O)n(-c2ccccc2)ccn1Cc1c(F)cccc1Cl`, which survival is on record?
**A.** 44% (active)

**Q.** How did the survival turn out when `CCOc1ccc(N(C(C)C(=O)NCCSc2ccc(C)cc2)S(C)(=O)=O)cc1` (stereo unspecified) was run?
**A.** 45%

**Q.** With `COc1ccccc1NC(=O)CSc1nc2ccccc2c(=O)n1CCC(=O)NC1CCCCC1` as the compound, how does the survival read?
**A.** 89%

**Q.** How did the survival turn out when `Clc1cccc(CNNc2nc(N3CCCCC3)nc(N3CCCCC3)n2)c1` was run?
**A.** 98%

**Q.** For `CN(C)c1ccc(CNC(=O)CN2CCSc3ccc(S(=O)(=O)N(C)C)cc32)cc1`, which survival is on record?
**A.** 66%

**Q.** `CCOc1cc(C2C(C(=O)OC)=C(C)NC3=C2C(=O)c2ccccc23)cc(Cl)c1O` (stereo unspecified) was tested. Which survival did it give?
**A.** 29% (active)

**Q.** Which survival does the source give for `COc1cc(Cl)ccc1OC(=O)c1cn(-c2ccccc2OC)c(=O)c2ccccc12` here?
**A.** 58%

**Q.** How did the survival turn out when `Cc1c(C(=O)OCCOc2ccccc2)[nH]c2c1C(=O)CC(c1ccccc1Cl)C2` (stereo unspecified) was run?
**A.** 80%

**Q.** `CCOc1ccc(Cn2c(CNS(=O)(=O)c3ccc([N+](=O)[O-])cc3)nc3cccnc32)cc1` was tested. Which survival did it give?
**A.** 94%

**Q.** Which survival does the source give for `CCSc1nnc2n(-c3ccccc3)c(=O)c3c4c(sc3n12)CCCC4` here?
**A.** 95%

**Q.** How did the survival turn out when `COc1ccccc1C(=O)Nc1nnc(S(=O)(=O)N2CCCCCC2)s1` was run?
**A.** 56% (active)

**Q.** With `COc1ccc(NC(=O)Cn2c(CCC(=O)O)ccc2-c2ccccc2)cc1Cl` as the compound, how does the survival read?
**A.** 61%

**Q.** With `CC(C)c1cccc(C(C)C)c1NS(=O)(=O)c1cccs1` as the compound, how does the survival read?
**A.** 41% (active)

**Q.** Which survival does the source give for `N#Cc1c(C(F)(F)F)cc(-c2ccc(F)cc2)nc1SCC(=O)Nc1ccccc1` here?
**A.** 72%

**Q.** `COc1cc2oc(=O)c(CC(=O)NCc3ccc(OC)c(OC)c3)c(C)c2cc1Cl` was tested. Which survival did it give?
**A.** 71%

**Q.** How did the survival turn out when `Cc1ccc(-n2ncc3c(NCCCN(C)C)ncnc32)cc1Cl` was run?
**A.** 95%

**Q.** How did the survival turn out when `Cc1ccc(CNc2oc(-c3ccc(COc4ccc(C)cc4)o3)nc2C#N)cc1` was run?
**A.** 65%

**Q.** `CCOC(=O)c1c(NC(=O)c2cc(-c3ccc(OC)c(OC)c3)on2)sc(C)c1C` was tested. Which survival did it give?
**A.** 42% (active)

**Q.** Which survival does the source give for `CC(C)N(C(=O)CSc1nnc(CSc2ncccn2)n1C)C(C)C` here?
**A.** 58%

**Q.** With `O=C(Nc1ccccc1C(=O)N1CCOCC1)C1COc2ccccc2O1` (stereo unspecified) as the compound, how does the survival read?
**A.** 95%

**Q.** For `CCOC(=O)c1cnn(Cc2ccccc2)c1N`, which survival is on record?
**A.** 79%

**Q.** For `Cc1cc(C)cc(OCC(=O)Nc2ccc(-c3nc4ccccc4o3)cc2)c1`, which survival is on record?
**A.** 51%

**Q.** `COc1ccc(N2CCN(C(CNC(=O)C(=O)NCc3ccc(C)cc3)c3cccnc3)CC2)cc1` (stereo unspecified) was tested. Which survival did it give?
**A.** 61%

**Q.** For `COc1cc(Cl)c(C)cc1NC(=O)Cn1ncc2c1-c1cc(C)ccc1OC2`, which survival is on record?
**A.** 58%

**Q.** `Cc1ccc(SCC(=O)Nc2cccc(-c3nc4cc(Cl)ccc4o3)c2C)cc1` was tested. Which survival did it give?
**A.** 60%

**Q.** With `CCOC(=O)C1CCCN(c2ncnc3c2nnn3C)C1` (stereo unspecified) as the compound, how does the survival read?
**A.** 117%

**Q.** How did the survival turn out when `CCOc1ccc(CNC(=O)c2ccc3c(c2)nc2n3CCC(C)C2)cc1OC` (stereo unspecified) was run?
**A.** 73%

**Q.** For `Cc1ccc2[nH]c(=O)cc(C(=O)O)c2c1`, which survival is on record?
**A.** 99%

**Q.** For `COc1ccc(NC(=O)c2nc(SCc3ccc(F)cc3)ncc2Cl)cc1`, which survival is on record?
**A.** 69%

**Q.** With `Fc1ccccc1Cn1c(-c2ccccc2)nc2ccccc21` as the compound, how does the survival read?
**A.** 1% (active)

**Q.** For `CCCN1C(=O)c2[nH]nc(-c3ccccc3O)c2C1c1ccc(OCc2ccccc2)c(OC)c1` (stereo unspecified), which survival is on record?
**A.** 44% (active)

**Q.** Which survival does the source give for `Cc1ccc(C)c(CN2C(=O)c3ccccc3S(=O)(=O)c3ccc(C(=O)N4CCN(c5ccccc5F)CC4)cc32)c1` here?
**A.** 79%

**Q.** How did the survival turn out when `COc1ccc(Cn2c(C(=O)O)c(CNCc3cccc(OC)c3)c3ccc(C)cc32)cc1` was run?
**A.** 74%

**Q.** Which survival does the source give for `O=C(COC(=O)c1cc(-c2cccs2)nc2ccccc12)c1ccccc1` here?
**A.** 45%

**Q.** With `COc1cc(Cl)c(NC(=O)CCS(=O)(=O)c2ccc3c(c2)NC(=O)CO3)c(OC)c1` as the compound, how does the survival read?
**A.** 90%

**Q.** With `Nc1cc(=O)[nH]c(=S)n1-c1ccccc1` as the compound, how does the survival read?
**A.** 99%

**Q.** For `CC(CNc1nc2ccccc2c2nc(-c3ccccc3)nn12)c1ccccc1` (stereo unspecified), which survival is on record?
**A.** 121%

**Q.** For `O=S(=O)(Nc1nc2ccccc2nc1Nc1ccccc1Br)c1ccccc1`, which survival is on record?
**A.** 112%

**Q.** For `CCN(CC)c1nc(OCC(F)(F)F)nc(N(c2ccccc2)c2ccccc2)n1`, which survival is on record?
**A.** 76%

**Q.** Which survival does the source give for `Cc1cc(C)cc(NC(=O)Cn2cc(S(=O)(=O)NC(C)(C)C)c(S(=O)(=O)NC(C)(C)C)c2)c1` here?
**A.** 95%

**Q.** `CCCCN(C)CCNC(=O)CN1C(=O)CSc2ccc(S(=O)(=O)N3CCCCC3)cc21` was tested. Which survival did it give?
**A.** 113%

**Q.** With `CCC1CCCCN1CC(=O)Nc1cc(C)c2c(=O)oc3ccccc3c2n1` (stereo unspecified) as the compound, how does the survival read?
**A.** 98%

**Q.** With `O=C(Nc1sc2c(c1C(=O)Nc1ccccc1Cl)CCCC2)c1ccccc1F` as the compound, how does the survival read?
**A.** 48% (active)

**Q.** Which survival does the source give for `CCOC(=O)CSc1nc2sc3c(c2c(=O)n1-c1ccc(OC)cc1)CC(C(C)C)OC3` (stereo unspecified) here?
**A.** 73%

**Q.** Which survival does the source give for `CCn1c(=O)cc(SCC(=O)Nc2cc(Cl)ccc2OC)c2ccccc21` here?
**A.** 67%

**Q.** `Cc1cc2c(cc1S(=O)(=O)N(CCN(C)C)Cc1ccccc1)OCC(=O)N2` was tested. Which survival did it give?
**A.** 102%

**Q.** With `CN1CCC(OC(=O)COc2ccc(F)cc2)CC1` as the compound, how does the survival read?
**A.** 79%

**Q.** Which survival does the source give for `COc1cc(C(CC(=O)Nc2ccc(C)c(F)c2)N2Cc3ccccc3C2=O)cc(OC)c1OC` (stereo unspecified) here?
**A.** 93%

**Q.** `O=C(NC1CCCCC1)c1ccc(Cn2c(SCc3ccccc3F)nc3cccnc32)cc1` was tested. Which survival did it give?
**A.** 80%

**Q.** Which survival does the source give for `Cc1ccc(C(C(=O)NCc2ccccc2)N(C(=O)C2COc3ccccc3O2)c2cccc(O)c2)o1` (stereo unspecified) here?
**A.** 45% (active)

**Q.** How did the survival turn out when `CCC(C)S(=O)(=O)c1oc(-c2cccs2)nc1S(=O)(=O)c1ccccc1` (stereo unspecified) was run?
**A.** 53%

**Q.** How did the survival turn out when `CCOC(=O)N1CCC(NC(=O)c2cnn(-c3ccc(F)cc3F)c2C2CCN(C(=O)OC(C)(C)C)CC2)CC1` was run?
**A.** 71%

**Q.** `CCOc1ccccc1CNC(=O)CCn1cccn1` was tested. Which survival did it give?
**A.** 67%
